Source: PubChem BioAssay (EPA / NIEHS)
Results filed as inconclusive are left out. The source made the active and inactive calls. The calls were made as follows, unless noted: active = hit-call score of the fitted dose curve at least 0.9, where 1 is the maximum; inactive = score below 0.9.

Tests used:
[1] = molecular target: Bile acid receptor (Homo sapiens) (UniProt Q96RI1); test: OT_FXR_FXRSRC1_1440: Odyssey Thera (OT) 24-hour HEK293T Protein-Complementation Assay for Farnesoid X receptor/SRC-1 Co-activator (AID 2283384; active = hit-call score of the fitted dose curve at least 0.9, where 1 is the maximum)
Method in brief: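 Cell-based binding reporter: interaction of FXR with SRC-1 brings reporter fragments together, giving a fluorescence signal read 24 h after dosing of HEK293T cells.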

[2] = molecular target: Retinoic acid receptor RXR-alpha (Homo sapiens) (UniProt P19793); test: OT_NURR1_NURR1RXRa_1440: Odyssey Thera (OT) 24-hour HEK293T Protein Complementation Assay for Nurr1/retinoid X receptor (RXR) (AID 2283386; active = hit-call score of the fitted dose curve at least 0.9, where 1 is the maximum)
Method in brief: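 Measured as fluorescence from a reconstituted split reporter, this 24 h HEK293T complementation assay scores compound-induced gain of Nurr1/RXRα association relative to DMSO.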

[3] = molecular target: Peroxisome proliferator-activated receptor gamma (Homo sapiens) (UniProt P37231); test: OT_PPARg_PPARgSRC1_0480: Odyssey Thera (OT) 8-hour Protein-Complementation Assay for Peroxisome Proliferator-activated Receptor Gamma / SRC-1 Co-activator (AID 2283387; active = hit-call score of the fitted dose curve at least 0.9, where 1 is the maximum;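 also: nuclear to cytoplasmic split Venus YFP fluorescence ratio reporting PPARg SRC-1 interaction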)
Method in brief: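 Read-out: 488 nm N/C fluorescence ratio from complemented Venus YFP fragments, ≥350 cells per image, gain-of-signal fitted against DMSO baseline. Fusions of PPARg/SRC-1 with IFP1/IFP2 expressed transiently in HEK293T; compounds applied 8 h.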

[4] = molecular target: Peroxisome proliferator-activated receptor gamma (Homo sapiens) (UniProt P37231); test: OT_PPARg_PPARgSRC1_1440: Odyssey Thera (OT) 24-hour Protein-Complementation Assay for Peroxisome Proliferator-activated Receptor Gamma/ SRC-1 Co-activator (AID 2283388; active = hit-call score of the fitted dose curve at least 0.9, where 1 is the maximum;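 also: nuclear to cytoplasmic ratio of reconstituted Venus YFP fluorescence in fixed imaged cells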)
Method in brief: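 Readout: nuclear-to-cytoplasmic 488 nm fluorescence ratio, ≥350 cells per image, 8 images per well, after 24 h compound exposure of HEK293T expressing PPARg/SRC-1 split-YFP fusions. Activity fitted in positive direction against DMSO.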

[5] = molecular target: Bile acid receptor (Homo sapiens) (UniProt Q96RI1); test: OT_FXR_FXRSRC1_0480: Odyssey Thera (OT) 8-hour HEK293T Protein-Complementation Assay for Farnesoid X receptor/SRC-1 Co-activator (AID 2283383; active = hit-call score of the fitted dose curve at least 0.9, where 1 is the maximum)
Method in brief: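 Co-activator recruitment to FXR was measured in living HEK293T cells, where interaction of the two fused partners restored an active fluorescent reporter. Signal gain after 8 h treatment was referenced to DMSO.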

[6] = molecular target: Retinoic acid receptor RXR-alpha (Homo sapiens) (UniProt P19793); test: OT_NURR1_NURR1RXRa_0480: Odyssey Thera (OT) 8-hour HEK293T Protein Complementation Assay for Nurr1/retinoid X receptor (RXR) (AID 2283385; active = hit-call score of the fitted dose curve at least 0.9, where 1 is the maximum)
Method in brief: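 Compounds are applied to HEK293T cells carrying Nurr1 and RXRα linked to reporter fragments. After 8 h, fluorescence intensity reports heterodimer formation, with DMSO as baseline.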

[7] = read-out: Tumor necrosis factor receptor superfamily member 6 (Homo sapiens) (UniProt P25445); test: LTEA_HepaRG_FAS: Life Technologies and Expression Analysis (LTEA) Assay for Fas cell surface death receptor (FAS) using HepaRG (AID 2283447); conditions: mRNA level, 48 h; actives raise or lower the signal
Method in brief: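 FAS transcript level was measured by TaqMan qRT-PCR against three housekeeping genes after 48 h chemical exposure. Cells were HepaRG, 0.5% DMSO vehicle, with a top concentration of 100 uM and half-log dilutions over eight points, in duplicate.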

[8] = read-out: Fatty acid synthase (Homo sapiens) (UniProt P49327); test: LTEA_HepaRG_FASN: Life Technologies and Expression Analysis (LTEA) Assay for Fatty Acid Synthase (FASN) using HepaRG (AID 2283448); conditions: mRNA level, 48 h; actives raise or lower the signal;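 as to AC50: differentiated human HepaRG liver cells in serum-free induction medium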
Method in brief: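 Transcript-level assay: HepaRG liver cells are treated for 48 h across an eight-point range topping at 100 uM, and FASN mRNA, normalized to three housekeeping genes, is compared with DMSO controls in both directions.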

[9] = read-out: Cyclin D2 (CCND2), CCND2 (gene 894); test: LTEA_HepaRG_CCND2: Life Technologies and Expression Analysis (LTEA) Assay for Cyclin D2 (CCND2) using HepaRG (AID 2283449); conditions: mRNA level, 48 h; actives raise or lower the signal
Method in brief: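 Read-out is CCND2 mRNA level measured by qRT-PCR in human HepaRG liver cells and normalised to three housekeeping genes. Chemicals were applied for 48 h at up to 100 uM, with gain or loss fitted relative to 0.5% DMSO.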

[10] = read-out: Cyclin Dependent Kinase Inhibitor 1A (CDKN1A), CDKN1A (gene 1026); test: LTEA_HepaRG_CDKN1A: Life Technologies and Expression Analysis (LTEA) Assay for Cyclin Dependent Kinase Inhibitor 1A (CDKN1A) using HepaRG (AID 2283450); conditions: mRNA level, 48 h; actives raise or lower the signal
Method in brief: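 HepaRG, 48 h dosing, 8-pt half-log series from 100 uM top, 0.5% DMSO vehicle, duplicates. Readout: TaqMan qRT-PCR of CDKN1A transcript, housekeeping-normalized (ACTB, GAPDH, POLR2A). Up/down curve fit relative to DMSO.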

[11] = read-out: Cyclin D1 (CCND1), CCND1 (gene 595); test: LTEA_HepaRG_CCND1: Life Technologies and Expression Analysis (LTEA) Assay for Cyclin D1 (CCND1) using HepaRG (AID 2283451); conditions: mRNA level, 48 h; actives raise or lower the signal
Method in brief: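 qRT-PCR (Fluidigm 96.96 array) read-out of transcript level, housekeeping-normalized (ACTB/GAPDH/POLR2A). HepaRG cells, 48 h chemical exposure, 8-point half-log series from 100 uM, 0.5% DMSO vehicle; gain or loss relative to DMSO baseline.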

[12] = read-out: catalase (CAT), CAT (gene 847); test: LTEA_HepaRG_CAT: Life Technologies and Expression Analysis (LTEA) Assay for catalase (CAT) using HepaRG (AID 2283452); conditions: mRNA level, 48 h; actives raise or lower the signal
Method in brief: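 Expression of CAT was quantified by TaqMan qRT-PCR with ACTB/GAPDH/POLR2A normalization after 48 h chemical exposure of HepaRG. Eight-point half-log series, top 100 uM, in 0.5% DMSO; gain or loss fitted against vehicle.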

[13] = read-out: flavin-containing dimethylaniline monooxygenases 3 (FMO3), FMO3 (gene 2328); test: LTEA_HepaRG_FMO3: Life Technologies and Expression Analysis (LTEA) Assay for flavin-containing dimethylaniline monooxygenases 3 (FMO3) using HepaRG (AID 2283453); conditions: mRNA level, 48 h; actives raise or lower the signal
Method in brief: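 HepaRG, 48 h exposure, 8-pt half-log series from 100 uM, 0.5% DMSO vehicle, duplicates; FMO3 transcript by Fluidigm TaqMan qRT-PCR, housekeeping-normalized; gain/loss fit vs DMSO.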

[14] = CEETOX_H295R_OHPREG: CeeTox H295R High-throughput Steroidogenesis Assay for OH-Pregnenolone (OHPREG) (AID 2283434); conditions: actives raise or lower the signal
Method in brief: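 Hormone levels in spent medium were measured by tandem mass spectrometry following liquid-liquid extraction. Cells (H295R) had been forskolin-stimulated (10 uM, 48 h) before a 48 h chemical exposure at 0.1% DMSO, with activity fitted in both directions against DMSO.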

[15] = CEETOX_H295R_CORTIC: CeeTox H295R High-throughput Steroidogenesis Assay for Corticosterone (CORTIC) (AID 2283437); conditions: actives raise or lower the signal;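 also: corticosterone secreted into medium quantified by mass spectrometry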
Method in brief: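 Corticosterone secreted into medium is measured by reverse-phase HPLC with tandem MS following liquid-liquid extraction. Cells are forskolin-stimulated (10 uM, 48 h) before 48 h test exposure; activity fitted in both directions against DMSO.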

[16] = CEETOX_H295R_DOC: CeeTox H295R High-throughput Steroidogenesis Assay for DOC (AID 2283439); conditions: actives raise or lower the signal
Method in brief: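 Secreted DOC was quantified from H295R media by HPLC-MS/MS after 48 h chemical exposure following 48 h forskolin (10 uM) prestimulation. Values were fitted in both directions relative to DMSO, the negative control and baseline.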

[17] = CEETOX_H295R_ESTRADIOL: CeeTox H295R High-throughput Steroidogenesis Assay for Estradiol (AID 2283440); conditions: actives raise or lower the signal;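 also: estradiol secreted into medium quantified by LC-MS/MS after dansyl derivatisation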
Method in brief: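 H295R, 48 h forskolin (10 uM) prestim → 48 h compound, 0.1% DMSO final. Estradiol in medium: MTBE extraction, dansyl chloride derivatization, LC-MS/MS. Fit bidirectional vs DMSO baseline; MTT viability in same wells.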

Chain of Fatty acid synthase (Homo sapiens) (P49327 whole entry, looked up): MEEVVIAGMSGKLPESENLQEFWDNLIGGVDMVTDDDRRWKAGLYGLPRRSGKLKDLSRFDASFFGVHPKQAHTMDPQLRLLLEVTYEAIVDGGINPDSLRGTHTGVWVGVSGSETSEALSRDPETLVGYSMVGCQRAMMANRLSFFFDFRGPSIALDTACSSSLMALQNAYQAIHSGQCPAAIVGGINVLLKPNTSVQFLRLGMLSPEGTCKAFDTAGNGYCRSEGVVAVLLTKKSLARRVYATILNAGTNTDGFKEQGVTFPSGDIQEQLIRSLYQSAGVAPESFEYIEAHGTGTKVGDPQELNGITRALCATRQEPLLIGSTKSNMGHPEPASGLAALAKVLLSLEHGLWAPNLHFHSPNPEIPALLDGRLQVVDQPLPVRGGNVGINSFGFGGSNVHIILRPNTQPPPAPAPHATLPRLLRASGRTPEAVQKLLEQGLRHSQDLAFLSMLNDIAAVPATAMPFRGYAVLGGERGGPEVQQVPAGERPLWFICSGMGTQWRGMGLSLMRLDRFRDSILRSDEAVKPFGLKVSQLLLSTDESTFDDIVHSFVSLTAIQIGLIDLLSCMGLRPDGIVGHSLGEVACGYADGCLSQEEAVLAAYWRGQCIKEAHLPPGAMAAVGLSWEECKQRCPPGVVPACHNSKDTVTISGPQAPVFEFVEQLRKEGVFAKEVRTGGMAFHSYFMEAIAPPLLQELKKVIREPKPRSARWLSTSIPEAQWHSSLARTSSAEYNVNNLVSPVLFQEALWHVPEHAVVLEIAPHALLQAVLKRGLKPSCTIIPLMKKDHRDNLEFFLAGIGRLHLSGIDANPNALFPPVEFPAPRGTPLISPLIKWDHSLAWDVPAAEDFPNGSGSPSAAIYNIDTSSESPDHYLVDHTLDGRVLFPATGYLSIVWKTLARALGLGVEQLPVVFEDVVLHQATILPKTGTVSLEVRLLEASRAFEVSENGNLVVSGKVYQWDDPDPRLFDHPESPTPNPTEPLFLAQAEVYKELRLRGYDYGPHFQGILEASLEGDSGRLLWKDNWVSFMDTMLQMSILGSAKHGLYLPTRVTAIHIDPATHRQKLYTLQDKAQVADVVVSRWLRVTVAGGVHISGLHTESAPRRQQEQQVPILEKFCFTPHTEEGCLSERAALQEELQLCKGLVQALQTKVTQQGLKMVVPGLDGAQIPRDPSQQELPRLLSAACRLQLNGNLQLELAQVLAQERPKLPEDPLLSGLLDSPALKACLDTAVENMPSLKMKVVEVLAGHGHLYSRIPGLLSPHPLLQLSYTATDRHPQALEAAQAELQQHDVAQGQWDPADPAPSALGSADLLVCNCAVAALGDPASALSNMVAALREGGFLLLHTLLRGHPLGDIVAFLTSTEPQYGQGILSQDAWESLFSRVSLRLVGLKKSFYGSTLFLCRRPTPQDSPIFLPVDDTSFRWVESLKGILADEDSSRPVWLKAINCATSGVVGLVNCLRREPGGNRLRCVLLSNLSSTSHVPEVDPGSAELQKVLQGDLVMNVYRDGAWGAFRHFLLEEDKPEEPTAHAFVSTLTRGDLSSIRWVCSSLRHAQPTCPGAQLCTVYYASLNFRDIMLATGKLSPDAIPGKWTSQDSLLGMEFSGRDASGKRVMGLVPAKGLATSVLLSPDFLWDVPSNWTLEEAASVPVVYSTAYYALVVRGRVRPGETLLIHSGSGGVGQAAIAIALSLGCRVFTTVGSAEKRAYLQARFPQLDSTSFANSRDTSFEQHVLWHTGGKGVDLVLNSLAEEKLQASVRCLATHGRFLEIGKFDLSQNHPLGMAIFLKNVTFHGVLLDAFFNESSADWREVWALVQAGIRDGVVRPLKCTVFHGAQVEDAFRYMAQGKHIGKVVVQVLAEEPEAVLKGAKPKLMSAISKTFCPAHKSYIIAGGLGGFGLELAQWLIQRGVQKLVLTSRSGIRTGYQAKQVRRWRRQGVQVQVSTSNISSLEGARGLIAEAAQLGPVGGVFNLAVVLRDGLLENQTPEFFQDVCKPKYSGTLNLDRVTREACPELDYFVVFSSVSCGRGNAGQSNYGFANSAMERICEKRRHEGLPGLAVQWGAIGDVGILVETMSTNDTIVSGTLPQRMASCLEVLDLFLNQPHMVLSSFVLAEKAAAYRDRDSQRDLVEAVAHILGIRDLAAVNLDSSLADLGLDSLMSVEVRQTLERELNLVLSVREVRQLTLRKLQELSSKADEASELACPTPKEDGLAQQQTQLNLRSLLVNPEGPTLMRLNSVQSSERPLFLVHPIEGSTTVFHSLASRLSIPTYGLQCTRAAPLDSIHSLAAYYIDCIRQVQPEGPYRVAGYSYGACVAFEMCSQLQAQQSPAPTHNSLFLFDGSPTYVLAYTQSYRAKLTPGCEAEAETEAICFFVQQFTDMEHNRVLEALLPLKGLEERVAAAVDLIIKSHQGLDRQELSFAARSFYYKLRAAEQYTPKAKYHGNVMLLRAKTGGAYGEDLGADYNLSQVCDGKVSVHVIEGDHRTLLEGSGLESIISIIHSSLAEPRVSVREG
Chain of Peroxisome proliferator-activated receptor gamma (Homo sapiens) (P37231 whole entry, looked up, the tested form may be a part): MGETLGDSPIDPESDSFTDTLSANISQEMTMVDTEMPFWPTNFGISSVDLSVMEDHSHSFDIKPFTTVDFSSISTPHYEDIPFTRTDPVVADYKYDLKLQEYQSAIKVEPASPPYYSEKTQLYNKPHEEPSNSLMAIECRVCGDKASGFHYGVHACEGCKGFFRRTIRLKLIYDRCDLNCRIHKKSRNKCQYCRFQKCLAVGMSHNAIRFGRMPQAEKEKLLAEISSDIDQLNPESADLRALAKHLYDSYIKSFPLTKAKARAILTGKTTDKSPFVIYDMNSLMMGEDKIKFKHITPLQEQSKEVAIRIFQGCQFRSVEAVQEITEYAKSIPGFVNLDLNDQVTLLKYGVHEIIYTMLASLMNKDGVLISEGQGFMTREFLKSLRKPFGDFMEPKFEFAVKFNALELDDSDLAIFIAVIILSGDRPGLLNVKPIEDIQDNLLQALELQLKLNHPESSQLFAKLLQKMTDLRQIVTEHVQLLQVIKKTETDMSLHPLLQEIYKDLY
Chain of Retinoic acid receptor RXR-alpha (Homo sapiens) (P19793 whole entry, looked up, the tested form may be a part): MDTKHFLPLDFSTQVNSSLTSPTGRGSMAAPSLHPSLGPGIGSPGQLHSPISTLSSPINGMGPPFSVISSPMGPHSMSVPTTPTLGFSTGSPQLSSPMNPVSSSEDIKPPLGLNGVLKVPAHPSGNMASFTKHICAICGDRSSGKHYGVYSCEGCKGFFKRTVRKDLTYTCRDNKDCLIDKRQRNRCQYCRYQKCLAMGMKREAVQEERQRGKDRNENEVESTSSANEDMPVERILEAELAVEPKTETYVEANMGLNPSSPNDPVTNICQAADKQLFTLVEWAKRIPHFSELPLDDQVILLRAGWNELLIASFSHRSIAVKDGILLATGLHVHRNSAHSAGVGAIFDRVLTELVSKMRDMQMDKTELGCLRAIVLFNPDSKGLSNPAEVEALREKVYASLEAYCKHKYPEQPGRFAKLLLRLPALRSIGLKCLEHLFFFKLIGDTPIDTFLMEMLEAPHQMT
Chain of Bile acid receptor (Homo sapiens) (Q96RI1 whole entry, looked up, the tested form may be a part): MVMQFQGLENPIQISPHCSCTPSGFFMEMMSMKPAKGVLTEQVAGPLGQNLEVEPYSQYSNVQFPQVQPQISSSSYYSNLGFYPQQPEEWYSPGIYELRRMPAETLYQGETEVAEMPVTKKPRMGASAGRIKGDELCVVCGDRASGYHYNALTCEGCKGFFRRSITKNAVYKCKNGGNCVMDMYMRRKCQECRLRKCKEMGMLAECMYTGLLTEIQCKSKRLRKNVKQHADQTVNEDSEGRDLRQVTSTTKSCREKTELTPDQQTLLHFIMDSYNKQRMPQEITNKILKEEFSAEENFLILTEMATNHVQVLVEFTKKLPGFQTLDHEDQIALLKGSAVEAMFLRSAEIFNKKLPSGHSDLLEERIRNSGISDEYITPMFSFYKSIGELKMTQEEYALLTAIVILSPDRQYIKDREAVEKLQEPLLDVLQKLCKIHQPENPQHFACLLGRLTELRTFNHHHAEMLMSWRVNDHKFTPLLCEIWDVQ

| SMILES | outcome [1] | outcome [2] | outcome [3] | outcome [4] | outcome [5] | outcome [6] | outcome [7] | outcome [8] | outcome [9] | outcome [10] | outcome [11] | outcome [12] | outcome [13] | outcome [14] | outcome [15] | outcome [16] | outcome [17] | AC50 [8] | AC50 [10] |
| --- | --- | --- | --- | --- | --- | --- | --- | --- | --- | --- | --- | --- | --- | --- | --- | --- | --- | --- | --- |
| CCOC(=O)c1ccccc1N | inactive | inactive | inactive | inactive |  |  |  |  |  |  |  |  |  |  |  |  |  |  |  |
| CCCCc1ccccc1 |  | inactive | inactive | inactive | inactive | inactive | inactive | inactive | inactive | inactive | inactive | inactive | inactive |  |  |  |  |  |  |
| CCOc1ccc(C(C)(C)COCc2cccc(Oc3ccccc3)c2)cc1 |  | inactive | inactive | inactive | inactive |  | inactive | inactive |  | inactive | inactive | inactive | inactive |  |  |  |  |  |  |
| O=C(O)C1C(C(=O)O)C2(Cl)C(Cl)=C(Cl)C1(Cl)C2(Cl)Cl (centres undefined) | inactive |  |  |  | inactive |  | inactive | inactive | inactive | inactive | inactive | inactive | inactive |  |  |  |  |  |  |
| CCC1(c2ccccc2)C(=O)N=C(O)NC1=O (centres undefined) |  | inactive | inactive | inactive |  | inactive | inactive | inactive | inactive | inactive | inactive | inactive | inactive |  |  |  |  |  |  |
| Cc1ccc(N)cc1N | inactive | inactive | inactive | inactive | inactive |  | inactive |  | inactive | inactive | inactive | inactive | inactive | inactive | inactive | inactive | inactive | 14.7 µM (active) |  |
| OCC1CO1 (centres undefined) | inactive | inactive | inactive | inactive |  |  | inactive | inactive | inactive | inactive | inactive | inactive | inactive |  |  |  |  |  |  |
| c1cc2c3c(cccc3c1)CC2 |  | inactive | inactive | inactive |  | inactive | inactive | inactive | inactive |  | inactive | inactive | inactive |  |  |  |  |  | 0.387 µM (active) |
